Compound activity: PubChem BioAssay, National Center for Advancing Translational Sciences (NCATS)
Hits are enriched below; roughly 6% of the tested compounds scored in any of these assays.
D3 ag: agonists of human D3 dopamine receptor; 0.58% of 410,000 active; P35462; D3R DiscoveRx beta-arrestin cells, luminescence, 90 min; max activation, %; AID 652048; in the data active means max activation above about 30%
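Agonist-mode cell screen: cells plated at 1500/well and incubated overnight at 37 °C, then exposed to library compounds for 90 min at 37 °C. Detection reagent was added for 30–60 min at room temperature, and luminescence was read.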
D1 ag: agonists of human D1 dopamine receptor; P21728; HEK293 T-REx D1 cells, calcium flux, agonist mode; activation, % at 2 µM; 1% of 360,000 active; AID 504660; in the data active means activation above about 30%
Target sequence (P21728 whole entry, looked up): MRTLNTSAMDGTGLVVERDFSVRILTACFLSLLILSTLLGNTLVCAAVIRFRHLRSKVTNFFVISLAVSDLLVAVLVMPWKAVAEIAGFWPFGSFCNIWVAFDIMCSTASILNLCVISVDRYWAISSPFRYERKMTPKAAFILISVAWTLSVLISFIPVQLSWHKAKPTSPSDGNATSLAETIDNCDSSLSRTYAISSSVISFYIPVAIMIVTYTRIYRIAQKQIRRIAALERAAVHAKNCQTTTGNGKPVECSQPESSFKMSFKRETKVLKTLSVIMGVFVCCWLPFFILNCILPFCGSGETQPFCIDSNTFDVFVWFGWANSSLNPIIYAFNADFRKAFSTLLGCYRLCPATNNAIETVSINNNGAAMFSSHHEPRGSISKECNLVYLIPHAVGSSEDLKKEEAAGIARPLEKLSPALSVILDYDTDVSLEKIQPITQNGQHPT
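Inducible HEK293 T-REx D1 cells, force-coupled to calcium signalling, were plated at 4000 cells/well with tetracycline and held overnight at 30 C. After no-wash calcium dye loading, compound-evoked calcium rise over 180 s flagged agonists.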
DRD3 antagonist: D3 dopamine receptor (human) antagonism; P35462; D3R cells, DiscoveRx beta-arrestin luminescence, antagonist mode; stronger effect = lower value; max response, negative = inhibition, %; 2.5% of 360,000 active; in the data active means max response below about -50%
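Cells expressing the human receptor were seeded at 1500 cells/well, incubated overnight at 37 degrees C in 5% CO2, then exposed to library compounds with dopamine controls for 90 minutes at 37 degrees C before luminescent detection.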
D1 potentiator: human D1 dopamine receptor positive modulation; P21728; HEK293 TREx D1 cells, calcium flux, dopamine EC20 potentiation; potentiation, % at 10 µM; 0.036% of 360,000 active; AID 504651; in the data active means potentiation above about 30%
D1 antagonist: antagonists of human D1 dopamine receptor; HEK293 TREx D1 cells, calcium flux, dopamine EC80; stronger effect = lower value; activity change, negative = inhibition, % at 10 µM; 3.2% of 360,000 active; AID 504652; in the data active means activity change below about -30%
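HEK293 T-REx cells expressing inducible, force-coupled D1 receptor; no-wash Ca dye, 30–90 min RT. Cmpd → 180 s read at 1 Hz → EC80 DA → 180 s read.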
Each line names hits and unclear results; the compound was inactive in the other large screens.

Cc1nc(-c2ccc(Cl)cc2)oc1COC(C)(C)C(=O)O	none (no result: D1 ag, DRD3 antagonist, D1 potentiator, D1 antagonist)
O=C(CCc1ccc(O)c(O)c1)N/N=C/c1ccc2c(c1)OCO2	D3 ag 75.7
O=C(O)c1cc(-n2c(/C=C\c3ccc(F)cc3)nc3ccccc3c2=O)ccc1Cl	D1 antagonist -32 (no result: DRD3 antagonist)
O=C1C=CC(=O)N1c1cccc(-c2ccccc2)c1	DRD3 antagonist inconclusive, D1 antagonist -42.6
CC(=O)N/N=C/c1cc(C(C)(C)C)cc(/C=N/NC(C)=O)c1O	D1 ag 36, DRD3 antagonist inconclusive
COc1ccccc1NC(=S)NC(=O)CCc1ccccc1	none
Cc1ccc(C)c2nc3sc(C(=O)N4CCOCC4)c(N)c3cc12	none
COc1ccccc1C(=O)Nc1cccc(OCc2cc(=O)n3c4c(sc3n2)CCCC4)c1	none (no result: DRD3 antagonist)
O=C(c1ccc2c3c(cccc13)CC2)C1CCCN(Cc2ccncc2)C1 (centres undefined)	DRD3 antagonist -52.9
COc1cc(C(=O)NNC(=O)C2CCC2)cc(OC)c1OC	D1 antagonist -47.8
COc1cccc2c1ncc1c(-c3ccc(C)cc3)nn(-c3ccc(F)cc3)c12	none (no result: DRD3 antagonist)
COc1ccc(Cl)cc1NC(=O)CN(C)S(=O)(=O)c1ccc2c(c1)CCCN2C(C)=O	none (no result: DRD3 antagonist)
C/C1=C2N=C(/C=C3N=C(/C(C)=C4\[N-]C(C(CC(N)=O)C4(C)CCC(=O)NCC(C)OP(=O)([O-])OC4C(CO)OC(n5cnc6cc(C)c(C)cc65)C4O)C4(C)N=C1C(CCC(N)=O)C4(C)CC(N)=O)C(CCC(N)=O)C\3(C)C)C(CCC(N)=O)C/2(C)CC(N)=O.[CH3-].[Co+3] (centres undefined)	none (no result: D1 ag, DRD3 antagonist, D1 potentiator, D1 antagonist)
CNC(=O)COc1ccc(NC(=O)CCn2nc(-c3ccc(C)cc3)c3ccccc3c2=O)cc1	none (no result: DRD3 antagonist)
Cc1csc2c(NC3CCN(Cc4ccccc4)CC3)ncnc12	DRD3 antagonist -81, D1 antagonist -37
CC(=O)c1ccc(NC(=O)c2nc(-c3ccccc3)n(-c3ccc(Cl)cc3)n2)cc1	none (no result: DRD3 antagonist)
CCCCn1c(N)c(N(CC(C)C)C(=O)Cn2c(=O)cnc3ccccc32)c(=O)[nH]c1=O	none
Cc1cccc(C2CC(=O)Nc3cc4c(cc32)OCO4)c1 (centres undefined)	none (no result: DRD3 antagonist)
COc1ccc(N2CCN(Cc3nnc(-c4cccc(Br)c4)o3)CC2)cc1	none (no result: DRD3 antagonist)
Cc1ccc(C(=O)Nc2ccccc2[N+](=O)[O-])cc1S(=O)(=O)N1CCOCC1	D1 antagonist -34
Cc1coc2cc3oc(=O)cc(C)c3cc12	none
CCN1C(=O)[C@H]2[C@@H](c3ccc(-c4cc(C(C)=O)cs4)cc3)N[C@@](Cc3ccccc3)(C(=O)OC)[C@H]2C1=O	D3 ag 36.9 (no result: D1 ag, D1 potentiator, D1 antagonist)
CN1CCN(c2ccc(NC(=S)NC(=O)c3cccc4c(Br)cccc34)cc2)CC1	D1 antagonist -37
CCn1cc(C(=O)NCc2ccccc2Cl)c(=O)c2cc(S(=O)(=O)N3CCc4ccccc4C3)ccc21	none (no result: DRD3 antagonist)
COc1ccc(C(C(=O)NCc2ccccc2)N(C(=O)Cn2nnc3ccccc32)c2ccc(OC)cc2)cc1 (centres undefined)	none (no result: DRD3 antagonist)
COc1cccc(CNc2ncnc3onc(-c4ccc(F)cc4)c23)c1	none (no result: DRD3 antagonist)
Cn1c(O)c(C2=c3ccccc3=NC2=O)sc1=Nc1ccc(Cl)cc1	DRD3 antagonist -63.0
O=C(NCc1ccccc1)c1cccc(COc2ccc(Cl)cc2)c1	D1 ag 38.0
COc1ccccc1CNS(=O)(=O)CCNC(=O)c1ccccc1	D1 antagonist -30
O=C(NCc1ccco1)C1CCN(C(=O)c2cc3sccc3n2Cc2ccc(F)cc2)CC1	D1 antagonist -32
Cc1oc(-c2ccc(Cl)cc2)nc1Cn1c(=O)cc(-c2ccccc2)c2c(C)nn(C)c21	none (no result: DRD3 antagonist)
CC(C)c1ccc(CNc2n[nH]c(-c3ccco3)n2)cc1	none (no result: DRD3 antagonist)
CCN1CCN(c2ccc(NC(=O)CCc3c(C)nc4c(-c5ccc(F)cc5)c(C)nn4c3C)cc2)CC1	D1 antagonist -79
O=C(c1ccccc1)C1CCN(C(=O)c2ccco2)CC1	D1 potentiator 59
CNC(=S)/N=C/NOCc1ccc(Cl)cc1Cl	D1 antagonist -39
CC(C)Sc1nc(N)c2c3c(sc2n1)CN(C)CC3	DRD3 antagonist -58
CCOc1ccc(-c2cc3nc(C4CCN(C(=O)OC(C)(C)C)CC4)c(C(=O)Nc4ccc(C)c(F)c4)cn3n2)cc1	none (no result: DRD3 antagonist)
O=C(NCCCn1ccnc1)C(=O)NCC1OCCCN1S(=O)(=O)c1ccc(Cl)cc1 (centres undefined)	D1 antagonist -51.0
Cc1nn(C)cc1CNC(=O)C1C2CCC(C2)C1C(=O)O (centres undefined)	D1 antagonist -32 (no result: D3 ag, DRD3 antagonist)
CC(C)(C)OC(=O)NCc1nnc(-c2cc3ccccc3[nH]2)o1	none (no result: D3 ag, DRD3 antagonist)
Cc1c2cnn(CC(=O)NCCc3ccccc3)c(=O)c2c(C)n1Cc1ccccc1Cl	none (no result: DRD3 antagonist)
O=C(NCc1ccc(Cl)cc1)c1cccc(NC(=O)c2ccccc2)c1	D1 antagonist -34.4
Cc1ccc(O)c(CNc2cnc3ccccc3c2)c1	D1 antagonist -31
Cc1ccc(C)c(N2CCN(C(=O)c3ccc4nc(-c5ccco5)c(-c5ccco5)nc4c3)CC2)c1	D3 ag 34
COC(=O)c1ccc(OC)c(CN2CCCN(Cc3ccc(C)cc3)S2(=O)=O)c1	D1 antagonist -33.9 (no result: DRD3 antagonist)
CN(C)S(=O)(=O)c1ccc(C(=O)OCc2nnc(-c3ccccc3)o2)cc1	none
O=C(/C=C/c1ccc2c(c1)OCO2)NCCSCc1cccc(Cl)c1	DRD3 antagonist inconclusive, D1 antagonist -31
O=C(OCc1ccccc1Cl)c1ccc(-n2cnnc2)cc1	D1 antagonist -35.7
CN(C)/C=C/C(=O)c1cccc(Cl)c1	none
C#CCOCCOCCOCCNc1nc(N2CCN(C(=O)CCCCCCCCCCNC(=O)Cn3cc(C[C@@H](C)O)nn3)CC2)nc(N2CCN(C(=O)CCCCCCCCCCNC(=O)[C@@H](CCC(=O)O)n3cc(CCCCCN)nn3)CC2)n1	D1 ag 32.1
O=C(O)C1CCN(c2ccc(S(=O)(=O)N3CCCCC3)cc2[N+](=O)[O-])CC1	none
CCc1nc(CN2CCCC(C(=O)c3ccc4c5c(cccc35)CC4)C2)c(C)[nH]1 (centres undefined)	DRD3 antagonist -51.1
COC(=O)c1ccc(CSc2nc3c([nH]c4ccccc43)c(=O)n2-c2cccc(OC)c2)o1	D1 antagonist -61.7 (no result: DRD3 antagonist)
COc1ccc(C(CNC(=O)C(C)(C)Oc2ccc(Cl)cc2)N2CCCC2)cc1 (centres undefined)	DRD3 antagonist -114.3
COC(=O)c1[nH]c2cc(C)ccc2c1NC(=O)CN1CCc2cc(OC)c(OC)cc2C1	DRD3 antagonist -67.4
COc1ccc(Cn2c(=O)c3cccnc3n(Cc3ccc([N+](=O)[O-])cc3)c2=O)cc1	none
COc1ccc(NC(=O)c2cccc(N3C(=O)C4CC=C(C)CC4C3=O)c2)c(OC)c1 (centres undefined)	D1 antagonist -51.1
Cc1cc(NS(=O)(=O)c2ccc(NC(=O)C(F)(F)F)cc2)nc(C)n1	D3 ag 30.4
COc1ccc2c(c1)CC/C2=N\OC(=O)c1ccccc1C	none
CCC(=O)N1CCc2cc(S(=O)(=O)N(C)c3cccc(C)c3)ccc21	none (no result: DRD3 antagonist)
